# HCV inh: HCV inhibition; 3.4% of 340,000 active; Huh7.5.1 HCVcc-Cre infection, luciferase reporter, 44 h; Potency, µM (series often up to 41.8 µM), inactives show at the top dose activity change, negative = inhibition, actives largely listed as inhibitors; AID 651820; further: potency means the concentration at half of the fitted maximal effect; on the % scale 0 is the no-effect control and ±100 the full control effect
#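 Cells (1,000/well) were plated 4 h before compound, then infected with HCVcc-Cre virus (~0.5 moi). After 44 h further culture, infection was read as luciferase luminescence following a 15 min substrate incubation at room temperature.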
# Shiga inhibitor: inhibitors of Shiga toxin in Vero cells | Vero cells, Shiga toxin protein synthesis inhibition reporter | AID 2315 | 9.2% of 290,000 active | inhibition, % at 38.7 µM; in the data active means inhibition mostly above about 28%, no sharp cut-off; inactive means mostly below about 43%; further: 0% is about no effect
# Pf growth 96h: inhibits malaria parasite growth, 96 h. P. falciparum luciferase reporter growth, 96 h. 6.9% of 320,000 active. Potency, µM (doses to about 28.7 µM), without a hit: top-dose activity change, negative = inhibition, actives largely listed as inhibitors; further: potency means the concentration at half of the fitted maximal effect; on the % scale 0 is the no-effect control and ±100 the full control effect
#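 Readout is luminescence from an integrated firefly luciferase in P. falciparum. Red cells, 2% hematocrit and 0.05% parasitemia final, were cultured with compound through two parasite generations (96 hours) at 37 C, 5% CO2.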
# AMA1-RON2 inh: AMA1-RON2 (P. falciparum) interaction inhibition; AlphaScreen AMA1-biotinylated RON2 peptide binding; Potency, µM (top dose mostly 58.2 µM), without a hit: top-dose activity change, negative = inhibition, hits mostly inhibitors; 0.2% of 360,000 active; AID 720542;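 further: potency means the concentration at half of the fitted maximal effect; 0% = vehicle wells and -100% = peptide control; nearly all actives have a fitted effect of over 45% in size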
#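 AMA1 (3D7) with his tag at 25 nM final met compounds first, then biotinylated RON2 peptide at 25 nM; detection used donor plus acceptor beads, 10 µg/mL apiece, read by AlphaScreen after 30 min at room temperature.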
# Pf growth 48h: inhibits P. falciparum growth in the first generation, 48 h; P. falciparum luciferase growth in erythrocytes, 48 h; Potency, µM (titrated, usually from 28.7 µM), without a hit: at the top dose activity change, negative = inhibition, actives largely listed as inhibitors; 5.9% of 310,000 active; AID 504832; further: potency means the concentration at half of the fitted maximal effect; on the % scale 0 is the no-effect control and ±100 the full control effect
#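 Cell-based growth assay: transgenic P. falciparum expressing firefly luciferase, cultured in red cells within RPMI 1640 containing 0.5% w/v Albumax, 24 mM bicarbonate and gentamycin. A drop in luciferase activity indicates inhibition.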
# Cycloheximide cs: affects cycloheximide protein synthesis inhibition readout, counter-screen | cell reporter, cycloheximide protein synthesis inhibition counterscreen | max response, % | 12% of 300,000 active; in the data active means max response mostly above about 13%, no sharp cut-off; inactive means mostly below about 14%; further: read at 38.3 µM for the half of the compounds with a filed dose; 0% is about no effect
# * marks the source's active call; other numbers are inactive results; ? = inconclusive; . = no result shown; [ ] = another dose, or the depositor's remark. Hits are enriched below; roughly 21% of the tested compounds scored in any of these assays. Unless noted, the call rests on the fitted dose curve; in most records, active means well fitted curve in the direction sought with a large enough effect; inconclusive means small, poorly fitted or top-dose-only effect, or another doubt; inactive means no such curve, though single readings can be large; an effect the other way counts as inactive or inconclusive.
SMILES,HCV inh,Shiga inhibitor,Pf growth 96h,AMA1-RON2 inh,Pf growth 48h,Cycloheximide cs
COc1ccc(C(=O)OC(C)C(=O)NC(C)CCc2ccccc2)cc1OC (stereo not drawn),?,-9,-27%,-7%,0%,1
CCN(CC)CCNCC(O)(c1ccc(Cl)cc1)c1ccc(Cl)cc1,?,-18,12µM*,13%,?,-3
Cc1cc(F)ccc1-c1cc(C(=O)N2CCN(c3ccncc3)CC2)[nH]n1,.,.,.,3%,.,.
S=C(NCc1ccco1)Nc1ccccc1Cl,?,33,38%,-8%,43%,20*
O=C1c2cccc(O)c2C(=O)c2c(O)cc(CO)cc21,3%,6,.,-25%,.,-8
Cc1ccc(S(=O)(=O)Nc2ccc(NC(=O)Nc3cccc(C(F)(F)F)c3)cc2)cc1,?,-7,?,2%,13µM*,-1
Cc1ccc(C(=O)NCC(=O)OCC(=O)c2ccc(Br)s2)cc1,10%,.,35%,-22%,-9%,.
Cn1cccc([N+](=O)[O-])c1=O,.,.,.,14%,.,.
CC(NCCN(C)C)C1CCC2C3CCc4cc(O)ccc4C3CCC12C (stereo not drawn),?,.,.,6%,.,.
Cc1cccc(C)c1NC(=O)C1(C)CN(S(C)(=O)=O)CC(=O)N1Cc1ccc2c(c1)OCO2 (stereo not drawn),.,.,.,5%,.,.
CN(C)C(CNC(=O)CSc1nc2ccccc2c(=O)n1Cc1ccco1)c1ccccc1 (stereo not drawn),1%,.,?,0%,?,.
O=C(/C=C/c1ccc(Cl)c([N+](=O)[O-])c1)Nc1ccc(N2CCCC2)c(Cl)c1,-17%,15,80%[5.75 µM],-13%,?,-4
CN(CC(=O)Nc1ccc(F)c(F)c1F)c1cnccn1,.,-10,?,.,13µM*,-4
Nc1nccnc1C(=O)OCC(=O)NCCc1ccc(S(N)(=O)=O)cc1,21%,.,4%,6%,9%,.
Cc1cnc(NC(=O)c2nn(C)cc2[N+](=O)[O-])s1,?,19,36%,-7%,49%,24
CCCc1nc2ccccc2n1CCOC,8%,26,-4%,0%,.,16
CCCOc1ccc(C2c3c(oc4ccccc4c3=O)C(=O)N2CCN(CC)CC)cc1OC (stereo not drawn),-14%,38,?,-6%,1.5µM*,7
CCO[C@@H]1OC(C(=O)N2CCCCCCC2)=C[C@H](c2cn(C(C)=O)c3ccccc23)[C@H]1CCCO,42%[8.37 µM],-18,10µM*,9%,?,1
O=C1N=C(N2CCOCC2)SC1=Cc1ccco1,-6%,.,.,-5%,.,.
O=C(COC(=O)c1ccc([N+](=O)[O-])o1)Nc1ccc2c(c1)OCO2,-7%,.,.,5%,.,.
COc1cccc(-c2nn3c(-c4cc(C)[nH]n4)nnc3s2)c1,1%,-10,10µM*,13%,.,-3
CCc1ccc(CN2CCC(Oc3ccc(C(=O)N4CCCC4)cc3)CC2)cc1,?,6,?,-7%,9.3µM*,11
COc1cc(-c2noc(C)c2C(=O)NCCCN2CCOCC2)cc(OC)c1OC,-2%,.,.,9%,.,.
Cc1nc(Cl)c2c(n1)NC1=C(O2)C(=O)CCC1,10%,19,2%,8%,19%,21*
COC(=O)c1ccc(CNC(=O)c2ccc(S(=O)(=O)N3CCCC(C)C3)cc2)cc1 (stereo not drawn),-30%,.,?,1%[11.6 µM],13µM*,.
